Assay outcomes as filed in PubChem BioAssay.
An excerpt weighted towards active compounds, which were near 3.5% of everything screened.
TEAD-YAP block – TEAD-YAP interaction inhibition, primary screen, TEAD-YAP interaction inhibitor project, luminescence, HEK-TIYL cells | inhibition, % at 9.12 µM | AID 1259422, 2018 | TEAD-Gal4/YAP UAS-luciferase luminescence | 1.4% of 640,000 active; in the data active means inhibition above about 32%;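 further: 0% = median of test compound wells and 100% = reference inhibitor wells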
FBW7 act – FBW7 E3 ligase activators, primary screen, biochemical, AlphaScreen, human | AlphaScreen FBW7–phospho-cyclin E peptide binding, activator screen | F-box/WD repeat-containing protein 7 (Homo sapiens), Q969H0 | AID 1259310, 2017 | normalized activity (activation), % at 26.1 µM | 0.13% of 650,000 active; in the data active means normalized activity above about 1.9%;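 further: purified mutant Fbw7 with reduced substrate affinity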
Target sequence (Q969H0 whole entry, looked up): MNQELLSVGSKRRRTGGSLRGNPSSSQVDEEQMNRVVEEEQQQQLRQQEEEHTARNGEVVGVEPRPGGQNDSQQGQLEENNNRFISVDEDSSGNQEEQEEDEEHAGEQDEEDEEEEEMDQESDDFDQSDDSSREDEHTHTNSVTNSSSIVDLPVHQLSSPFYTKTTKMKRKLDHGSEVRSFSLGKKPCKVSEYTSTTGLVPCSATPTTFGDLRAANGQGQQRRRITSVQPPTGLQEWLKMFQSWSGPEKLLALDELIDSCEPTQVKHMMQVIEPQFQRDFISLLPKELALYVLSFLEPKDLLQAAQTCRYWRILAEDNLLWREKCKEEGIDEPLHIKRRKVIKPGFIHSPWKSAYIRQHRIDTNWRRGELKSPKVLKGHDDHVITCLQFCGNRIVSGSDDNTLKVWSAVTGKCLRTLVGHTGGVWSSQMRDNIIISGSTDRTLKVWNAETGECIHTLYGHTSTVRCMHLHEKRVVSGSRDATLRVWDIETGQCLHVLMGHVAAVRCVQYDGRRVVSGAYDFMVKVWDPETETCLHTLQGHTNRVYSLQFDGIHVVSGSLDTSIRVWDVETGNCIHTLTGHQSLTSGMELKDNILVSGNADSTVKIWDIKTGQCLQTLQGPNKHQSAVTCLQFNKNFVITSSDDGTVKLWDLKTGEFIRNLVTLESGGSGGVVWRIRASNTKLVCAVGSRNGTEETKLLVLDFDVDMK
GPR151 ag – activators of human GPR151, primary screen, cell-based, PathHunter beta-arrestin, luminescence. G-protein coupled receptor 151 (Homo sapiens), Q8TDV0. PathHunter beta-arrestin GPR151 cells. activation, % at 11.2 µM. 1% of 650,000 active; in the data active means activation above about 4.9%;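 further: 0% = median of compound wells and 100% = cells with positive control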
MITF inh – MITF inhibitors, primary screen, biochemical, AlphaScreen, human | inhibition, % at 2.6 µM | Microphthalmia-associated transcription factor (Homo sapiens), O75030 | 0.91% of 650,000 active | AlphaScreen MITF homodimerization, bead proximity signal; in the data active means inhibition above about 50%;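 further: 0% = vehicle wells with protein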
* marks the source's active call; other numbers are inactive results.

SMILES	TEAD-YAP block	FBW7 act	GPR151 ag	MITF inh
CN(C)CCNC(=O)c1ccc2c(c1)CC(c1nc3ccc(-c4ccnc(N)n4)cc3[nH]1)CO2 (stereo unspecified)	-1.8	0.3	-0.7	38.2
Cc1cc(N/N=C/c2cc([N+](=O)[O-])ccc2O)nc(-c2ccccc2O)n1	77.4*	-0.1	0.1	-11.6
CCc1ccc(S(=O)(=O)Nc2ccc3oc(C)c(C(=O)OC)c3c2)cc1	60.1*	-0.2	3.3	-5.3
COc1ccc(Cn2c(=S)[nH]c3cc(C(=O)NCc4ccccc4OC)ccc3c2=O)cc1	-7.7	0.0	0.8	-6.0
Cc1ccc(CCC(=O)Nc2ncc(Cc3ccccc3)s2)o1	55.6*	-0.2	0.0	-1.0
COc1ccccc1C(=O)N/N=C/c1ccc([N+](=O)[O-])s1	48.6*	-0.3	-0.9	-0.3
CCCS(=O)(=O)N1CCN(CC2CC=CCC2)CC1 (stereo unspecified)	10.1	0.0	0.2	32.1
COc1ccc2[nH]c(=O)c(CN(CC3CCCO3)S(=O)(=O)c3ccccc3F)cc2c1 (stereo unspecified)	33.8*	0.3	0.8	2.6
CNC(=O)c1ccccc1Nc1cc(NC(=O)Cc2cccc(F)c2)ncc1C(F)(F)F	72.1*	0.6	-2.1	-4.6
COc1cc(OC)c(OC)cc1/C=N/Nc1ccccn1	14.6	-0.1	-0.5	5.2
O=C1c2ccc(O)c(O)c2C(=O)c2c(O)ccc(O)c21	2.1	0.9	1.5	66.2*
CCN(CC)CCSc1nnc(N2CCN(c3ccc(F)cc3)CC2)s1	1.5	0.1	0.7	7.6
CCOC(=O)c1ccc(N2C(=O)c3ccccc3NC2c2ccc(OCC(C)C)cc2)cc1 (stereo unspecified)	-37.8	0.0	0.0	7.0
CCC(=O)NC(c1ccccc1)c1ccc2cccnc2c1O (stereo unspecified)	81.8*	-1.9	-0.2	34.8
Cc1cc(C)c(NC(=O)c2ccc(Cl)cc2)c([N+](=O)[O-])c1	41.6*	-0.1	-1.8	-2.0
O=c1oc2c(ccc3c(O)cccc32)c2c1CCCC2	45.3*	0.9	-2.0	13.5
CCOc1ccc(Nc2nc(-c3ccc(OC)c(OC)c3)c(CC(=O)O)s2)cc1	34.4*	-0.3	0.6	-0.2
CCOC(CNc1ncnc(N)c1[N+](=O)[O-])OCC	5.0	0.4	0.7	7.7
O=C(Nc1ccccc1C(=O)N1CCCC1)c1ncoc1-c1ccccc1C(F)(F)F	62.9*	0.0	0.0	-11.7
O=C(CCC(=O)c1ccc2c(c1)OCCO2)OCC(=O)c1ccc([N+](=O)[O-])cc1	-10.9	0.2	-0.3	17.9
NC(=O)c1cccc(-c2cnn3c(N4CCCCC4CCO)ccnc23)c1 (stereo unspecified)	-28.4	-0.8	0.9	-15.1
CC1Cc2ccccc2N1C(=O)CNCCN(C)C (stereo unspecified)	-6.7	-0.2	-0.3	-3.1
Cc1ccc(N=Nc2c(N)n[nH]c2N)c(C)c1	-29.1	-0.1	-0.7	17.1
COc1ccc(CCNc2nc(SCC(=O)N3CCN(c4ccccc4OC)CC3)nc3ccccc23)cc1OC	34.4*	0.9	-0.9	-0.8
CCCC(=O)NC(c1ccc(Cl)cc1)c1ccc2cccnc2c1O (stereo unspecified)	88.4*	-1.4	-0.7	25.1
SMILES	TEAD-YAP block	FBW7 act	GPR151 ag	MITF inh
CC(=O)c1ccc(NC(=O)c2cnn3ccccc23)cc1	91.5*	-0.1	-5.4	3.2
COc1ccccc1OCC(=O)Nc1cccc(C(=O)O)c1	35.6*	0.0	-7.1	-8.9
C[C@@H]1CN(C(=O)c2nc3ccc(Cl)cn3c2CN(C)Cc2ccn[nH]2)C[C@H](C)O1	9.8	0.0	1.0	-9.8
COc1cc(Nc2nc(NC3CCC(O)CC3)nc3c2ncn3-c2ccsc2)cc(OC)c1OC (stereo unspecified)	68.3*	-0.1	0.2	15.3
Cc1ccc(NC(=O)Cn2cnc3sc(C(=O)N4CCN(Cc5ccc6c(c5)OCO6)CC4)c(C)c3c2=O)cc1Cl	1.2	0.0	0.4	2.3
COc1cc([N+](=O)[O-])ccc1NC(=S)NCc1ccco1	8.4	0.2	-2.7	15.0
Cc1nc(NCCNC(=O)COc2ccccc2)c2c3c(sc2n1)CCCC3	45.4*	0.1	-0.1	2.0
NS(=O)(=O)c1ccc(Nc2nccc(-c3cccc(Cl)c3Cl)n2)cc1	-5.5	23.9*	0.6	13.6
Cc1cc(Br)cc(C)c1OCC(=O)NCc1ccco1	3.4	1.2	-0.4	22.0
CC1CCN(S(=O)(=O)c2ccc(NC(=O)/C=C/c3ccc4c(c3)OCO4)cc2)CC1	43.7*	0.2	0.0	13.5
CS(=O)(=O)c1cccc(-c2ccnc(Nc3ccc(-n4cnc(N5CCC(O)CC5)n4)cc3)n2)c1	41.7*	-0.1	-0.6	4.5
O=C(NCC1Cc2cc(F)cc(-c3cncnc3)c2O1)c1ccc(-n2cccn2)cc1 (stereo unspecified)	-4.9	0.0	0.5	-16.5
OCCC1CCCCN1c1ccnc2c(-c3cc4ccccc4o3)cnn12 (stereo unspecified)	66.8*	0.4	0.1	-11.3
O=[N+]([O-])c1ccc(N2CCN(Cc3cccc([N+](=O)[O-])c3)CC2)cc1	12.2	-0.2	-0.5	15.8
O=C(NCCc1ccc(O)cc1)c1cccc(Nc2ccc(N3CCOCC3)cc2)n1	56.8*	-0.2	-0.2	1.8
O=c1c2ccccc2c(-c2ccc(Br)cc2)nn1-c1ccccc1	10.1	0.2	-1.4	5.5
O=C(O)c1ccc(C(=O)O)c(-c2ccccc2)c1	2.9	0.0	0.3	8.2
O=S(=O)(c1ccc2[nH]c3nc(SCc4ccccc4Cl)nnc3c2c1)N1CCCCC1	0.3	0.2	0.2	17.6
COc1ccc(Nc2nc(C)cc(NCc3cccc(C(F)(F)F)c3)n2)cn1	29.3	1.9*	0.5	5.8
O=C(Nc1ccc(S(=O)(=O)N2CCOCC2)cc1)c1ccccn1	-24.2	-0.1	1.0	6.9
O=S(=O)(NCC1CCCO1)c1ccc(Cc2ccc(S(=O)(=O)NCC3CCCO3)cc2)cc1 (stereo unspecified)	42.7*	-0.1	-1.2	3.4
COc1cccc(NC(=O)C2CCCCN2S(=O)(=O)c2ccccc2[N+](=O)[O-])c1 (stereo unspecified)	-5.0	-0.1	-0.9	3.5
COC1(OC)N=C(N)C2(C#N)C(c3ccc(Cl)cc3)C12C#N (stereo unspecified)	-4.0	-0.1	-0.8	16.9
O=C(Nc1ccc(Cl)cn1)c1ccc(C2CCCCC2)cc1	40.2*	0.2	-0.7	17.9
CCCNc1ccnc2c(-c3ccc(N(C)C)cc3)cnn12	8.4	-0.7	-0.7	12.5
SMILES	TEAD-YAP block	FBW7 act	GPR151 ag	MITF inh
COC(=O)c1ccc2c(c1)C(=O)/C(=C/c1cc(OC)c(OC)c(OC)c1)O2	-7.9	0.1	1.0	4.6
Cc1ccc(CN2C(=O)C3C(C(=O)Nc4ccc(C)cc4)C4C=CC3(O4)C2C(=O)NC2CCCCC2)cc1 (stereo unspecified)	-0.1	-0.1	-1.2	-12.4
Cc1ccc(NC(=O)c2cc(=O)n(C)c(=O)[nH]2)cc1C	-2.1	0.0	0.2	7.2
Cc1cc(/C=C2\C(=O)NC(=O)N(Cc3ccc4c(c3)OCO4)C2=O)c(C)n1C1CC1	4.8	-0.2	-2.1	-5.4
CCOc1ccccc1C1C=C(c2ccc(OC)cc2)Nc2ncnn21 (stereo unspecified)	55.9*	-0.1	1.0	3.9
C/C(=C\C(=O)O)C(=O)Nc1ccc(N2CCOCC2)cc1	1.4	-0.3	-1.4	53.1*
C/C(=N\NC(N)=S)c1ccc([N+](=O)[O-])cc1	35.9*	-0.1	-0.1	-3.2
O=C(NN=C1CCCC1)C(O)(c1ccccc1)c1ccccc1	-9.7	-0.1	-0.5	-6.3
COc1cccc(/C=N/NC(=O)c2cc(O)c(O)c(O)c2)c1O	8.0	-0.5	-1.8	46.5
COc1cccc(Nc2c(-c3ccc(C)c(C)c3)c(=O)c2=O)c1	48.8*	0.1	1.0	-3.7
